# Source: PubChem
# hcDAF12 agonist – activators of H. contortus DAF-12 nuclear receptor; HEK293 hcDAF-12 lit1-tk-luc reporter, luminescence; 0% DMSO, 100% Δ7-dafachronic acid; activation, % at 6.8 µM; 370,000 compounds, 1.4% hits;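 active = activation above the mean of all tested compounds plus 3 SD, cut at about 5.5% in these data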;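 note: 100% = response to 3 µM Δ7-dafachronic acid high control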
# DAX1 inh-1 – NR0B1 (DAX1) inhibition | P51843 | HEK293 Gal4-DAX1 luciferase reporter, luminescence | inhibition, % at 6.75 µM | 340,000 compounds, 0.99% hits | AID 504766;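 active = inhibition above the mean over all tested compounds plus 3 SD, cut at about 4.2% in these data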;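 note: 0% = DAX1-transfected cells with DMSO and 100% = empty-vector control cells with DMSO; inhibition shows as a rise in luminescence from relieved DAX1 repression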
# Target sequence (P51843 207-470 limits assumed): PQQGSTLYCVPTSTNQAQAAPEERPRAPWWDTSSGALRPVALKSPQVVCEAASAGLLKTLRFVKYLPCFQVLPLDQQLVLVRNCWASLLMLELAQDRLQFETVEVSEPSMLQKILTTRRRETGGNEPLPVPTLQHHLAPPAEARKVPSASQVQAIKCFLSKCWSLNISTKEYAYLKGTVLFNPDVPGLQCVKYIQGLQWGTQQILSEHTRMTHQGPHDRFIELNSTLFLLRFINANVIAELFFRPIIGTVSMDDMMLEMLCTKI
# DAX1 inh-2 – DAX1 (NR0B1) inhibition, primary screen; HEK293T StAR-luciferase reporter, SF-1/DAX-1 repression relief; inhibition, % at 6.8 µM; 370,000 compounds, 1.1% hits; AID 652010;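 active = inhibition above the mean over all tested compounds plus 3 SD, cut at about 3.6% in these data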;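 note: 0% = DAX-1 cells with DMSO and 100% = cells lacking DAX-1 with DMSO; higher inhibition means more luminescence from relief of DAX-1 repression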
# hgDAF-12 ag – hgDAF-12 agonism, primary luciferase screen | 370,000 compounds, 1.8% hits | activation, % at 6.8 µM | HEK293 GAL4-hgDAF12 UAS-luciferase reporter, agonist luminescence; normalized to butyrate control;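 active = activation above a cutoff set at the mean of all screened compounds plus 3 SD, cut at about 10% in these data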;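 note: 0% = DMSO wells and 100% = sodium butyrate wells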
# ssDAF12 agonist – activators of S. stercoralis DAF-12 nuclear receptor; activation, % at 6.8 µM; AID 652126; HEK293 ssDAF-12/GRIP1 lit1-tk-luc reporter, luminescence; % of 3 µM dafachronic acid response; 370,000 compounds, 1% hits;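 active = activation above the mean over all tested compounds plus 3 SD, cut at about 0.9% in these data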;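 note: 0% = DMSO-only wells and 100% = 3 µM delta7-dafachronic acid wells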
# LXRb hcDAF ctr – activates human LXR-beta, counter-screen for hcDAF-12 agonists. shares compounds with hcDAF12 agonist. HEK293 Gal4-LXR tk-luc reporter, luminescence, 24 h; normalized: DMSO 0%, positive control 100%. activation, % at 6.8 µM. 3,400 tested, under 10 active;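 active = mean percent activation of the reporter above a cutoff set as the average over tested compounds plus their standard deviation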
# hcDAF12 conf – confirmation of H. contortus DAF-12 agonists | activation, % at 6.8 µM | 3,400 compounds, 61% hits | shares compounds with hcDAF12 agonist | HEK293 hcDAF-12 lit1-tk-luc reporter, luminescence; % of Δ7-dafachronic acid response;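 active = mean activation across triplicate tests above the threshold derived from the earlier primary screen, cut at about 5.5% in these data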;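 note: 0% = DMSO only wells and 100% = 3 µM Δ7-dafachronic acid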
# hgDAF12 ag – hgDAF-12 agonism, confirmation assay; shares compounds with hgDAF-12 ag; HEK293 GAL4-hgDAF12 luciferase reporter, agonist mode; percent of butyrate response; activation, % at 6.8 µM; 3,300 compounds, 80% hits; AID 743050;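 active = mean activation over triplicate wells above the hit cutoff derived from the earlier primary screen, cut at about 11% in these data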;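 note: 0% = DMSO low control and 100% = 2 mM sodium butyrate high control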
# LXRb DAF12 ctr – LXR-beta agonism as DAF-12 counter-screen; shares compounds with hgDAF-12 ag; activation, % at 6.8 µM; AID 743051; HEK293 Gal4-LXR luciferase reporter, 24 h; 3,300 tested, under 10 active;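 active = mean activation of the triplicate above a set limit carried over from the primary screen, none filed active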
# * hit, by the source's call; · = no result shown. Hits are enriched below; roughly 4.1% of the tested compounds scored in any of these assays.
SMILES,hcDAF12 agonist,DAX1 inh-1,DAX1 inh-2,hgDAF-12 ag,ssDAF12 agonist,LXRb hcDAF ctr,hcDAF12 conf,hgDAF12 ag,LXRb DAF12 ctr
Cc1ccc(NCc2ccccc2O)cc1,0,1,0,4,0,·,·,·,·
CC(=O)Nc1nc2c(C)cc(NC(=O)C3CCCCC3)cc2s1,0,2,1,1,1,·,·,·,·
O=C1NC(=O)C(=Cc2ccccc2)N1,0,1,1,-2,-1,·,·,·,·
CCOP(=O)(OCC)C(Nc1ccccc1)c1ccccc1C(F)(F)F (stereo unspecified),-2,-1,0,0,0,·,·,·,·
COc1ccccc1C(=O)Nc1ccc2c(c1)OCCO2,6.8*,2,2,14*,1,1,6.6*,14*,1
Cn1c(N/N=C/c2cc3ccccc3nc2Cl)nc2ccccc21,12*,-2,3,15*,1.4*,2,11*,17*,1
O=C(Nc1ncccc1O)c1ccc(Oc2ccccc2)cc1,6.8*,1,3.8*,19*,0,1,5.8*,26*,1
COc1cccc(/C=N/Nc2ccc([N+](=O)[O-])cc2)c1O,7.3*,2,1,25*,1,2,7.2*,21*,1
CC(=O)c1ccc(NCC2COc3ccccc3O2)c([N+](=O)[O-])c1 (stereo unspecified),11*,3,3,23*,1.4*,1,9.0*,15*,1
O=S(=O)(c1ccc(Cl)c(NC(=S)Nc2cccc(O)c2)c1)N1CCOCC1,-1,1,0,-1,-1,·,·,·,·
Cc1ccccc1NC(=S)c1ccc2ccccc2n1,14*,1,1,13*,1.3*,0,7.9*,13*,0
C(=C\n1nnc2ccccc21)/c1ccccn1,8.4*,1,3,19*,1.2*,2,7.5*,24*,1
CC(=C/c1ccccc1)/C=N/NC(=O)c1cccs1,7.8*,·,2,19*,-1,2,8.2*,15*,1
O=C(N/N=C/c1cn(-c2ccccc2)nc1-c1cc2ccccc2o1)c1ccncc1,6.8*,2,3,19*,2.0*,1,4,15*,1
O=C(Nc1cnc2ccccc2c1)c1ccco1,7.1*,0,3,15*,0,2,4,18*,1
COc1cccc(-c2nc3ccccc3s2)c1,15*,1,4.4*,17*,1.7*,2,11*,27*,1
Cc1ccc(Cl)cc1N1CCN(C(=O)c2cc3c(=O)n(C)c4ccccc4c3n2C)CC1,-2,-1,0,-1,-1,·,·,·,·
CC(C)NC(=O)COc1cccc2ccccc12,-1,2,0,-2,-2,·,·,·,·
Cc1cc(OCc2nc3ccccc3s2)ccc1N,13*,3,2,14*,2.0*,1,14*,19*,1
O=C(NC(=S)Nc1ccccc1)c1ccc(Br)o1,7.9*,2,2,17*,-1,1,7.6*,13*,0
Cc1sc(NC(=O)c2ccco2)nc1-c1ccccc1,7.8*,4,3,14*,1,1,7.9*,18*,1
Cc1cc(NC(=O)Cc2cn(Cc3ccccc3)c3ccccc23)ccc1Oc1cccnc1,-2,·,0,5,-1,·,·,·,·
O=S1(=O)c2ccc(N3CCC[C@@H]3CO)cc2OCCCN1C1CC1,-1,·,0,4,-1,·,·,·,·
Cc1ccc(C2(c3ccccc3)NC(=O)N(CC(=O)NC3CCS(=O)(=O)C3)C2=O)cc1C (stereo unspecified),-2,-1,0,1,-1,·,·,·,·
Cc1csc(NC(=O)c2ccc3nc[nH]c3c2)n1,9.8*,1,2,20*,0,1,5,20*,1
SMILES,hcDAF12 agonist,DAX1 inh-1,DAX1 inh-2,hgDAF-12 ag,ssDAF12 agonist,LXRb hcDAF ctr,hcDAF12 conf,hgDAF12 ag,LXRb DAF12 ctr
CC(C)(C)c1ccc(OCCCN2CCC(C(O)(c3ccccc3)c3ccccc3)CC2)cc1,2,·,0,-3,-1,·,·,·,·
Cc1ccc(Nc2nc(-c3ccncc3)cs2)cc1,8.9*,1,4.2*,16*,2.4*,1,7.2*,19*,1
CCCS(=O)(=O)Nc1cccc(-c2nc3cccnc3s2)c1,1,0,0,6,-1,·,·,·,·
COc1cccc(C(=O)OCC(=O)c2c[nH]c3ccccc23)c1OC,4,3,1,4,0,·,·,·,·
CCOC(=O)N[C@@H](Cc1cccnc1)C(=O)N1CCC[C@H]1C(=O)NCCc1ccccc1Cl,3,·,0,-1,0,·,·,·,·
COc1ccc(CC(=O)N2N=C(C)CC2(O)C(F)(F)F)cc1OC (stereo unspecified),0,0,-1,0,-2,·,·,·,·
COc1ccc2c(c1)c(=O)oc1cc(OCC(=O)NC3CC3)ccc12,1,0,0,3,-2,·,·,·,·
Cn1c(=O)c(C(=O)Nc2ccccn2)c(O)c2ccccc21,14*,4,3.9*,17*,3.0*,2,18*,24*,1
Cc1ccc(NC(=O)C2CCN(S(C)(=O)=O)CC2)c(C)c1,-1,1,0,-1,-1,·,·,·,·
C/C(=N/NC(=O)c1ccc(C)s1)c1cccc(NC(=O)c2ccoc2C)c1,-1,0,1,4,-1,·,·,·,·
Cc1cccc(N/C=C/C(=O)c2ccc(Cl)cc2)c1,6.6*,4.7*,2,14*,0,2,6.9*,22*,1
Cc1c(C(=O)Oc2ccc(-c3cnc4ccccc4n3)cc2)cccc1[N+](=O)[O-],-1,0,0,1,0,·,·,·,·
O=C(Nc1ccc2c(c1)OCCO2)c1ccc(Br)cc1,8.3*,2,2,15*,0,2,7.2*,14*,1
CCC/C(=C1/c2ccccc2C(=O)N1c1ccccc1)c1c(C)noc1C,-1,·,0,4,-1,·,·,·,·
O=C(Nc1nc2ccccc2s1)c1ccc(Cl)s1,8.4*,6.5*,4.0*,15*,0,2,7.2*,21*,1
